Compounds without any hit were thinned out: in the full panel of roughly 83,000, 20% have a hit.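 Each cell line was grown in a 96-well plate and treated with one concentration of compound for 48 hours. Values below 10 were considered active.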 Active and inactive are the calls of the source.
What follows are compounds tested on U251 CNS (assay: NCI-60 one-dose screen, 48 h (100 = growth as untreated, 0 = no growth, -100 = all killed)). Conditions: 10 µM unless noted.

Compound | growth
COc1ccc(-c2nnc(SCC(=O)Nc3ccc(C(=O)/C=C/c4ccccc4)cc3)o2)cc1OC | 98% (inactive)
CCC(N)(C(=O)O)c1ccc(F)cc1 (stereo unspecified) | 90.7% (inactive)
COc1ccc(-c2c(C#N)cnc(N)c2-c2nc3cc(C)c(C)cc3[nH]2)cc1 | 1.05% (active)
CC(C)(C)NCC(O)COc1c(Br)c(Br)c(Br)c2c1OC(C)(C)C2 (stereo unspecified) | -92.4% (active)
O=C1/C(=C/c2cccc3cnccc23)Cc2cc(F)ccc21 | 95.8% (inactive)
COC(OC)C1(c2ccccc2)NC(=O)NC1=O (stereo unspecified) | 107% (inactive)
c1cncc(-c2nc3ccccc3[nH]2)c1 | 104% (inactive)

What follows are compounds tested on PC-3 prostate in the same assay as above. Conditions: 10 µM unless noted.

Compound | growth
COC(=O)c1oc2c(C(=O)/C=C/c3ccc(OC)cc3)c(OCCN3CCOCC3)ccc2c1C | 8.1% (active)
CN(C)c1ccc(/C=N/n2c(-c3cc(F)c(Cl)cc3Cl)nn(CN3CCOCC3)c2=S)cc1 | 103% (inactive)
CS(=O)(=O)OCC(COS(C)(=O)=O)C(c1ccccc1)c1ccccc1 | 97.2% (inactive)
Nc1ncnc2c1c(C(F)(F)F)cn2[C@@H]1O[C@H](CO)[C@@H](O)[C@H]1O | 12.1% (inactive)
Cc1nccc2c3ccc(OCc4cn(Cc5ccc(Br)cc5)nn4)cc3n(CCCc3ccccc3)c12 | 77.9% (inactive)
[2H]c1nc(Nc2ncc(F)c(-c3cc(F)c4nc(C)n(C(C)C)c4c3)n2)c([2H])c([2H])c1CN1CCN(CC)CC1 | 47.8% (inactive)
COc1cc(/C=C2/Oc3cc4occc4c(OC)c3C2=O)ccc1OCC(=O)Nc1ccncc1 | 95.5% (inactive)
COc1ccc2c(c1)OC(N)=C(C#N)C2c1ccc(F)cc1 (stereo unspecified) | 27.9% (inactive)
CCCCCCCCCCCCCCCCNc1ccccc1 | 82% (inactive)
O=C(Nc1ccc(-n2ccc3c(NC(=O)c4ccccc4)ncnc32)cc1)c1cccc(C(F)(F)F)c1 | 43.7% (inactive)
COc1ccc(/C(Cl)=N/N=C(\Cl)c2cc(OC)c(OC)c(OC)c2)cc1OC(C)=O | 74.8% (inactive)
O=C1C(Cl)=C(Nc2ccccc2)C(=O)C(Cl)=C1Nc1ccccc1 | 109% (inactive)
O=C(Nc1ccc(-n2cc(-c3ccncc3)c(-c3ccc(O)c(Cl)c3)n2)cc1)c1cc(C(F)(F)F)cc(C(F)(F)F)c1 | 35.8% (inactive)
CCn1c(C)nc([N+](=O)[O-])c1Sc1nc(N)nc2nc[nH]c12 | 52.7% (inactive)
Cc1cn(C2CC(N=[N+]=[N-])C(COP(=O)(O)OP(=O)(O)OP(=O)(O)O)O2)c(=O)[nH]c1=O (stereo unspecified) | 92.4% (inactive)
COc1cc(/C=C\c2cc(/C=C\c3ccc(O)c(OC)c3)n(C(=O)CNc3ccccc3OC)n2)ccc1O | 64.2% (inactive)
COc1ccc(Cl)cc1NC(=O)c1cc2c([nH]1)-c1nc(NC(=O)C(C)C)sc1CC2 | 87.6% (inactive)
O=C(/C=C/c1ccco1)c1cccc(Nc2nc(Nc3ccccc3)nc(Nc3ccccc3)n2)c1 | 66.4% (inactive)
O=C(Nc1ccc(-n2ccc3c(NC(=O)c4ccccc4)ncnc32)cc1)Nc1ccc(Cl)c(C(F)(F)F)c1 | -38.8% (active)
CN(C)CCCOc1c(Br)cc(/C=C/C(=O)N(C)CCc2cc(Br)c(OCCCN(C)C)c(Br)c2)cc1Br | 65.1% (inactive)
C=C(C)[C@@H]1C/C=C(\COC(=O)[C@H](OC(C)=O)C(NC(=O)c2ccccc2)c2ccccc2)CC[C@H]2O[C@]2(C)CC/C=C(\C)CC1 (stereo partly specified) | 32.1% [5 µM] (inactive)
COc1ccc(Cl)cc1NC(=O)c1cc2c([nH]1)-c1nc(NC(=O)C(C)(C)C)sc1CC2 | 61.4% (inactive)
CC1CCC(C(C)C)C(NN)C1 (stereo unspecified) | 93.9% (inactive)
Cl[C@@H]1CCO[C@H](c2cc3ccccc3c3ccccc23)C1 | 92.8% (inactive)
C[C@]12CC[C@@H]3c4ccc(O)c(N)c4CC[C@H]3[C@@H]1CC[C@@H]2O | 97.6% (inactive)
COc1ccc(/C=C/C(=O)c2ccc(-n3cc(CN4CCN(c5cc6c(cc5F)c(=O)c(C(=O)O)cn6C5CC5)CC4)nn3)cc2)cc1OC | 9.95% (active)
COc1ccc(-c2nn(-c3ccc(NC(=O)c4ccc(Cl)c(C(F)(F)F)c4)cc3)cc2-c2ccncc2)cc1Cl | 23.2% (inactive)
O=C(O)c1cc2ccccc2cc1Nc1ccccc1 | 95.7% (inactive)
COc1ccc(Cn2cc3c(c2-c2cc(OC)c(OC)c(OC)c2)CCc2c(CO)noc2-3)cc1 | 26.5% (inactive)

Reference: PubChem BioAssay (NCI)
